Screen size: about 300,000 compounds; about 37,000 (12%) were called active. Rule as the data show it: active = max response mostly above about 13% (no sharp cut-off); inactive = mostly below about 14%. The entries come from a sample that favours actives as a whole.
Experiment: Cycloheximide Counterscreen for Small Molecule Inhibitors of Shiga Toxin; also: read at 38.3 µM for the half of the compounds with a filed dose; 0% is about no effect
Conditions: cell reporter, cycloheximide protein synthesis inhibition counterscreen; stronger effect = higher value

| SMILES | max response |
| --- | --- |
| O=C(c1ccco1)N1CCN(c2cccc(Cl)c2)CC1 | 23.2% (active) |
| CN(CC(=O)NC1CCCCC1)S(=O)(=O)c1ccc(Br)s1 | 6.95% (inactive) |
| O=C(Cn1c(N2CCN(C/C=C/c3ccccc3)CC2)nc2ccccc21)c1ccccc1 | 8.47% (inactive) |
| N#Cc1cccc(Nc2c3c(nc4ccccc24)CCCC3)c1 | -8.08% (inactive) |
| O=C(NCc1cccnc1)c1ccccc1NC(=O)c1c(F)cccc1F | 7.34% (inactive) |
| CCOc1ccccc1/C=N/NC(=O)CNC(=O)COc1ccccc1 | 8.7% (inactive) |
| COc1ccc(CCn2c(=N)c(C(=O)NCC3CCCO3)cc3c(=O)n4cccc(C)c4nc32)cc1OC (stereo not given) | -4.64% (inactive) |
| COc1ccc(CNC(=O)C(C)NCc2ccccc2Cl)cc1 (stereo not given) | -2.73% (inactive) |
| Cc1nnc(SCC(=O)N/N=C/c2cn(-c3ccccc3)nc2-c2ccc(F)cc2)n1-c1ccccc1 | 10.2% (inactive) |
| Cc1nnc2n1N=C(c1ccccc1)CS2 | -4.21% (inactive) |
| O=C(O)C1=NN(c2c(F)c(F)cc(F)c2F)C(=O)CC1 | -4.21% (inactive) |
| CN1C(=O)/C(=N/OC(=O)c2ccccc2Br)c2ccccc21 | 3.18% (inactive) |
| Cn1cccc1/C=N/NC(=O)c1ccc(OC(F)(F)C(F)F)cc1 | 38.1% (active) |
| CC(C)Sc1ncnc2c1cnn2-c1ccccc1 | 46.6% (active) |
| COc1ccc2c(c1)cc1n2CCN=C1NN | 64.4% (active) |
| O=C(COC(=O)/C(=C/c1cccs1)c1cccs1)NCc1ccccc1Cl | -3.92% (inactive) |
| Cn1c(CC(=O)Nc2ccccc2)nnc1SCC(=O)c1ccccc1 | 3.65% (inactive) |
| COc1ccc(OC)c(Nc2nc(-c3ccc(O)c(O)c3)cs2)c1 | 0.815% (inactive) |
| CCn1cc(CN2CCC(n3nccc3NC(=O)CCCc3ccccc3)CC2)c(C)n1 | -2.15% (inactive) |
| O=C(NC1CCCC1)C(NS(=O)(=O)c1ccc(Br)s1)c1ccccc1 (stereo not given) | 7.24% (inactive) |
| CCOc1cc(/C=N/NC(=O)c2cc(-c3ccccc3)nc3ccccc23)ccc1O | 17.7% (active) |
| COc1ccc(-c2nc(CS(=O)CC(=O)NCc3ccccc3)c(C)o2)cc1OC (stereo not given) | 4.98% (inactive) |
| Fc1cccc(CSc2nnc3ccc(-c4ccncc4)nn23)c1 | 2.07% (inactive) |
| O=C(CSCc1ccc(Cl)cc1)N1CCN(Cc2ccc3c(c2)OCO3)CC1 | 10.5% (inactive) |

| SMILES | max response |
| --- | --- |
| Cc1ccsc1/C=N/n1c(=S)[nH]nc(C)c1=O | -1.56% (inactive) |
| COc1ccc(N(Cc2cc3ccc(C)cc3[nH]c2=O)S(=O)(=O)c2ccccc2)cc1 | 0.769% (inactive) |
| CSc1ccc(C#N)cc1NC(=O)c1ccc(Cl)cc1 | 6.79% (inactive) |
| COC1=C(N2CCOCC2)C(=O)c2ccccc2C1=O | 0.793% (inactive) |
| COc1ccccc1NC(=O)/C=C/C(=O)O | -1.17% (inactive) |
| Cc1nc2cc(NC(=O)NCc3ccccc3)ccc2o1 | 21.4% (active) |
| CC(=O)N/N=C/c1cc2c(cc1[N+](=O)[O-])OCO2 | -3% (inactive) |
| COc1ccc(NC(=O)CN(C)S(=O)(=O)c2ccccc2)cc1OC | -1.84% (inactive) |
| COC(=O)c1ccc(N2CCOCC2)c(NC(=O)c2ccc3c(c2)OCCO3)c1 | 0.234% (inactive) |
| COc1cc(C(=O)NC(=S)NCc2ccco2)cc(OC)c1OC | 2.82% (inactive) |
| COC(=O)CSc1nc2ccccc2c(=O)n1Cc1ccccc1 | 12.7% (inactive) |
| Cc1nn(C)c(Cl)c1CN1CCC(n2nccc2NC(=O)C2CCCC2)CC1 | -0.568% (inactive) |
| Cc1coc2c1c(C)cc1oc(=O)c(CC(=O)NCC(=O)N[C@H](C(=O)O)C(C)C)c(C)c12 | -5.82% (inactive) |
| O=C1C2C(c3ccccc3)CC=CC2C(c2ccoc2)N1Cc1ccccc1 (stereo not given) | 0.409% (inactive) |
| Cc1cccc(NC(=O)Nc2ccc3c(c2)OCO3)n1 | 45.7% (active) |
| O=[N+]([O-])c1ccc(N2CCN(c3ccc(F)cc3)CC2)cn1 | -1.96% (inactive) |
| CN(C(=O)CSc1nncc2ccccc12)C1CCCCC1 | 30.4% (active) |
| Cc1ccc(N2CC(C(=O)Nc3ccc(S(=O)(=O)N4CCCC4)cc3)CC2=O)cc1C (stereo not given) | -2.43% (inactive) |
| O=C(N/N=C/c1ccco1)c1csc2c1CCCC2 | 54.4% (active) |
| N/C(=N\OC(=O)Cc1ccc([N+](=O)[O-])cc1)c1ccccn1 | 61.5% (active) |
| Cc1ccc(NC(=O)Cn2nc(C)c3ccccc3c2=O)c(C)c1 | -1.38% (inactive) |
| COCc1ccc(CN2CCC(Oc3ccc(C(=O)NCc4ccccn4)cc3)CC2)o1 | 17.2% (inactive) |
| CS(=O)(=O)N(CC(=O)N1CCN(c2cccc(Cl)c2)CC1)c1ccccc1 | -1.4% (inactive) |
| CCOC(=O)CNC(=O)/C=C/c1c(Cl)cccc1Cl | -3.14% (inactive) |

| SMILES | max response |
| --- | --- |
| CCC(C)N(C)C1CCN(C(=S)Nc2ccc(OC)cc2)CC1 (stereo not given) | 2.11% (inactive) |
| CN1C2C=C(N(C(=O)c3ccc(Cl)cc3)c3ccccc3)CC1CC2 (stereo not given) | -2.76% (inactive) |
| O=C(NCCc1ccc(Cl)cc1)c1cccc(N2CCCC2=O)c1 | 21.3% (active) |
| CC(=O)c1ccc(NC(=O)CCNS(=O)(=O)c2cc(Br)cnc2N)cc1 | -6.69% (inactive) |
| CSc1ccc(C(=O)C2CCCN(C(=O)c3ccc(C)nc3)C2)cc1 (stereo not given) | -0.923% (inactive) |
| Cc1cc(C(F)F)nn1CC(=O)NC1CCCCCC1 | 6.8% (inactive) |
| O=C(COc1ccc(Cl)cc1Cl)NCCCNC(=O)c1cnccn1 | -1.68% (inactive) |
| CN(C)CCCN(C(=O)c1ccc(S(=O)(=O)N2CCCc3ccccc32)cc1)c1nc2ccc(F)cc2s1 | 0.524% (inactive) |
| CC(=O)Nc1ccc(OCC(=O)NCc2ccc(C)cc2)cc1 | 7.82% (inactive) |
| COc1cc(/C=C2/C(=O)NN(c3cccc(Cl)c3)C2=O)cc(Br)c1O | 0.32% (inactive) |
| O=C(Nc1ccc(NC(=O)c2cccs2)cn1)c1ccco1 | 51.1% (active) |
| COc1ccc(C2C(C#N)=C(N)Oc3cc(N)ccc32)cc1OC (stereo not given) | 11.4% (inactive) |
| O=C1Nc2cc(Cl)c(Cl)cc2N(O)N1c1cc(Cl)cc(Cl)c1 | -2.32% (inactive) |
| O=C(CS(=O)(=O)c1cn(Cc2ccc(Cl)cc2)c2ccccc12)N1CCOCC1 | -4.25% (inactive) |
| COC(=O)CNC(=O)c1ccccc1F | -2.02% (inactive) |
| O=C(Nc1ccccc1)N1CCN(Cc2ccccc2)CC1 | 21% (active) |
| CC(=O)Oc1ccc(C(=O)Nc2nccs2)cc1 | 11.1% (inactive) |
| O=C(C1CCN(Cc2ccc(Cl)cc2)CC1)N1CCN(Cc2ccc3c(c2)OCO3)CC1 | -1.07% (inactive) |
| Cc1cc(=O)oc2cc(OCCC[n+]3ccccc3)ccc12 | 1.33% (inactive) |
| Cc1cccc(NC(=O)c2ccc([N+](=O)[O-])o2)c1 | 29.4% (active) |
| O=C(CSc1ncn[nH]1)Nc1nsc(-c2ccccc2)n1 | 15.2% (inactive) |
| O=C(Nc1ccc(Cl)cc1)c1cccc(OC(=S)N2CCOCC2)c1 | 21.3% (inactive) |
| Cc1cc(F)ccc1S(=O)(=O)N1CCCOC1CNC(=O)C(=O)NCCC1=CCCCC1 (stereo not given) | -4.9% (inactive) |
| CCc1c(C)c2ccc(OC3CCCCC3=O)cc2oc1=O (stereo not given) | 16.5% (active) |

| SMILES | max response |
| --- | --- |
| COc1ccc(-c2nnc(SCc3cccnc3)o2)cc1 | 30.9% (active) |
| COCCNC(=S)N(CCc1c(C)[nH]c2ccc(C)cc12)Cc1cccnc1 | -0.385% (inactive) |
| CCOc1cc(C2C(C(=O)c3ccco3)=C(O)C(=O)N2Cc2ccccc2)ccc1O (stereo not given) | 4.82% (inactive) |
| O=C(c1ccc2c(c1)OCO2)N1CCNc2ccccc2C1 | 3.63% (inactive) |
| O=C(Oc1ccc(F)cc1)N1CCOCC1 | -1.5% (inactive) |
| Cc1ccc(C(=O)CSc2ccccc2C(=O)O)cc1 | 20.8% (active) |
| CCS(=O)(=O)c1ccc2oc(SCC(=O)N3c4ccccc4CC3C)nc2c1 (stereo not given) | -5.84% (inactive) |
| NC(=S)N/N=C/c1coc2cc(Cl)ccc2c1=O | -4.85% (inactive) |
| COc1cc(-c2cc(C(=O)OCC(=O)Nc3ccc4c(c3)OCO4)c3ccccc3n2)cc(OC)c1OC | 4.65% (inactive) |
| COCCNC(=O)c1ccc2c(c1)ncn2-c1ccc(C)c(Cl)c1 | -2.44% (inactive) |
| Oc1c(C=Nc2cccc3nsnc23)ccc2ccccc12 | 16.7% (active) |
| Cc1cc(S(=O)(=O)NC2CCCCC2)ccc1OCC(=O)NCc1cccnc1 | -2.89% (inactive) |
| CCOC(=O)c1sc(NC(=O)CSc2n[nH]c(CC)n2)nc1C | 0.587% (inactive) |
| O=C(NCCN1C(=O)S/C(=C\c2cccnc2)C1=O)c1ccc(S(=O)(=O)N2CCCC2)cc1 | 7.82% (inactive) |
| Cc1ccc(-c2nc3ccccc3[nH]2)cc1N | 34.2% (inactive) |
| COc1cccc(NC(=O)Cn2c3ccc(F)cc3c3nc4n(c(=O)c32)CCS4)c1 | 4.56% (inactive) |
| COc1ccc(NS(=O)(=O)c2cccc3nsnc23)cc1Cl | -2.31% (inactive) |
| O=C(c1ccccc1)c1ccc(OCC(O)CN2CCCC2)cc1 (stereo not given) | 5.75% (inactive) |
| COc1ccccc1C1/C(=C(/O)c2ccc(OC(C)C)cc2)C(=O)C(=O)N1c1cc(C)on1 (stereo not given) | -2.72% (inactive) |
| N/C(=N\OC(=O)Nc1ccccc1)c1ccno1 | 24.5% (active) |
| COc1ccc2[nH]c3c(C)c4cc[n+](C)cc4c(C)c3c2c1 | -3.46% (inactive) |
| Cc1ccc2sc(NNC(=O)c3ccc4c(c3)OCCO4)nc2c1C | 5.17% (inactive) |
| CCCCN(CC)C(=S)Nc1ccc2nc3n(c(=O)c2c1)CCCCC3 | -3.24% (inactive) |

Source: PubChem BioAssay AID2314 (National Center for Advancing Translational Sciences (NCATS), 2010)
